In the library only some 1.5% were active in any assay of this set; here they are far more common.
RAD52 inh: RAD52 DNA annealing inhibitors, primary screen, biochemical, FRET, single point, set 2 | DNA repair protein RAD52 homolog (Homo sapiens), P43351 | recombinant RAD52 DNA annealing, FRET fluorescence | inhibition, % at 18.7 µM | 360,000 tested, 0.46% active | AID 651710, 2012;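 active = every replicate showing at least 50% inhibition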
Target sequence (P43351 whole entry, looked up): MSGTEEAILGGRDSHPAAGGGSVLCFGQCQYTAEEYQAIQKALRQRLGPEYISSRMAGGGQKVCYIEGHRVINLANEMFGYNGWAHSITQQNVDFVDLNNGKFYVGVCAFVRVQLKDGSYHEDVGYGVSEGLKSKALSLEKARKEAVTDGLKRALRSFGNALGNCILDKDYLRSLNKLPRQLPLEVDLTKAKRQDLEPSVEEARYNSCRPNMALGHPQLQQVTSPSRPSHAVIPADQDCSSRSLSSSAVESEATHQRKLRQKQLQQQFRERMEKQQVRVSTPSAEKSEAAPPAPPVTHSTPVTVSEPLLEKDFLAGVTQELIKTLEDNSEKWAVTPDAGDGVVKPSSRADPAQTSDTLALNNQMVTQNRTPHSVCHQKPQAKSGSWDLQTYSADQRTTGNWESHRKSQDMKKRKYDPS
CASP6 VEID inh: human caspase-6 inhibitors, primary screen, biochemical, VEID-R110 fluorescence, single point, set 2 | P55212 | purified caspase-6, Z-VEID-R110 cleavage fluorescence | inhibition, % at 12.5 µM | 350,000 tested, 0.53% active | AID 686996, 2013;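 active = mean inhibition across replicates at least about 35%, with every replicate also reaching that limit, limit read from the data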;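 note: 0% = median of neutral control wells and 100% = no fluorescence left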
miR122 inh: miR-122 Renilla sensor signal increase in Huh7, primary screen, miR-122 inhibitor project, cell-based, single point, plate reader. activation (reporter increase), % at 12.5 µM. AID 602342, 2012. 340,000 tested, 0.3% active. Huh7 miR-122 Renilla luciferase sensor, 48 h; neutral wells = 0, positive control = 100;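 active = mean replicate activation score at least 90 and every replicate individually at or above 90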;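 note: higher luciferase means less miR-122 activity so hits act as miR-122 inhibitors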
NSD2 inh: NSD2 histone methyltransferase inhibitors, primary screen, biochemical, AlphaScreen, single concentration, set 2; NSD2 peptide methylation, 120 min; 310,000 tested, 0.54% active; inhibition, % at 12.5 µM; Histone-lysine N-methyltransferase NSD2 (Homo sapiens), O96028; in the data active = inhibition above about 50%
AF4-AF9 inh: inhibitors of AF4 peptide binding to AF9, primary screen, biochemical, AlphaScreen, biotin-AF4 peptide, FLAG-AF9, single point | Protein AF-9 (Homo sapiens), P42568 | inhibition, % at 10 µM | 350,000 tested, 0.47% active | AID 651704, 2012;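 active = every replicate reaching a set inhibition limit, whatever the replicate mean, cut at about 25% in these data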;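 note: 0% = plate neutral control median and 100% = total signal loss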
Alpha artifact: AlphaScreen signal interference with preloaded methylated product, dose response, artefact control for NSD2 inhibitor project, biochemical, cherry-picked samples | shares compounds with NSD2 inh | AlphaScreen artifact counterscreen, preloaded methylated H4 peptide | AC35, µM (titrated, usually from 10 µM), for inactives: at the top dose activity change, negative = signal loss | 1,500 tested, 9.4% active; call rule not given here
* hit, by the source's call; [ ] = remark or other dose.

Screening COc1cccc(C#Cc2cnc3c(c2)C(=O)N([C@@H](C)CO)C[C@H](C)[C@H](CN(C)C(C)=O)O3)c1 returned RAD52 inh 16, CASP6 VEID inh 1, miR122 inh -2[16.7 µM] and AF4-AF9 inh -3.
CC(=O)Nc1ccc(C(=O)OCC(=O)/C(C#N)=C(\C)N)cc1 was read as RAD52 inh -13, CASP6 VEID inh 2, NSD2 inh 74*, AF4-AF9 inh -1 and Alpha artifact -4%.
Screening O=C(NCc1ccc(F)cc1)C(c1ccco1)N(C(=O)c1csnn1)C1CC1 (configuration not stated) returned RAD52 inh -8, CASP6 VEID inh 0, miR122 inh -2, NSD2 inh 5 and AF4-AF9 inh 0.
Screening COc1cc2sc(C)nc2c2ccccc12 returned RAD52 inh 4, CASP6 VEID inh 40*, NSD2 inh 64*, AF4-AF9 inh -8 and Alpha artifact -1%.
`O=C(C[C@@H]1CC[C@@H]2[C@H](COC[C@@H](O)CN2C(=O)c2ccccn2)O1)N1CCN(c2ccccc2)CC1` gave RAD52 inh -34, CASP6 VEID inh 0, miR122 inh -6[16.7 µM] and AF4-AF9 inh -1.
O=C1c2ccccc2C(=O)N1CCC(c1ccc(F)cc1)c1ccco1 (configuration not stated) was read as miR122 inh -5, NSD2 inh 119* and Alpha artifact -2%.
For O=[N+]([O-])c1ccc(N/N=C/c2cccs2)nc1 the results were RAD52 inh -1, CASP6 VEID inh 1, NSD2 inh 52*, AF4-AF9 inh -1 and Alpha artifact -1%.
Screening Cc1ccc(CC(=O)Nc2nncs2)cc1 returned miR122 inh -9, NSD2 inh 57* and Alpha artifact 2%.
Screening c1ccc(-c2cc(-c3ccccc3)n3ncnc3n2)cc1 returned RAD52 inh -2, CASP6 VEID inh 3, miR122 inh 0, NSD2 inh 50*, AF4-AF9 inh -2 and Alpha artifact -1%.
For O=[N+]([O-])c1ccc(Cl)c2c1C1C=CCC1C(c1ccccn1)N2 (configuration not stated) the results were RAD52 inh -14, CASP6 VEID inh 6 and AF4-AF9 inh 19.
Cc1ccc(C(=O)NCCn2c(N)c(C#N)c3nc4ccccc4nc32)cc1 was read as miR122 inh -2, NSD2 inh 55* and Alpha artifact 0%.
Screening COc1ccc(NC(=O)N(C)C[C@H]2OCCCC[C@H](C)Oc3ccc(NS(=O)(=O)c4cn(C)cn4)cc3C(=O)N([C@H](C)CO)C[C@@H]2C)cc1 returned RAD52 inh -23, CASP6 VEID inh -1, miR122 inh -1 and AF4-AF9 inh 0.
Cc1cc(NC(=O)CSc2sc3c(O)cc(=O)[nH]c3c2C#N)ccc1Br was read as RAD52 inh -38, CASP6 VEID inh 9, miR122 inh 3 and AF4-AF9 inh -2.
`NC1=C(Br)C(=O)c2ccccc2C1=O` gave RAD52 inh -10, CASP6 VEID inh 75*, miR122 inh 10, NSD2 inh 57*, AF4-AF9 inh 3 and Alpha artifact -4%.
CC(C)N1C(=O)[C@@]2(Cc3ccccc31)c1ccccc1C(=O)N(Cc1ccccc1)[C@H]2c1ccc(CO)cc1 was read as RAD52 inh 14, CASP6 VEID inh 4 and AF4-AF9 inh -3.
`O=C(C[C@@H]1C=C[C@H](NC(=O)c2ccc3c(c2)OCO3)[C@@H](CO)O1)NCc1ccc(Cl)cc1` gave RAD52 inh -11, CASP6 VEID inh 3 and AF4-AF9 inh -1.
`O=C(NCCN1CCOCC1)NC1(C(F)(F)F)Oc2ccccc2O1` gave miR122 inh -1, NSD2 inh 55* and Alpha artifact 2%.
Screening Cc1nn2c3ccccc3n(CCN3CCCCC3)c2nc1=O returned miR122 inh -5, NSD2 inh 110* and Alpha artifact -5%.
For Cc1ccc(Cl)c(OCC(=O)Nc2cc(S(=O)(=O)N3CCOCC3)ccc2N2CCCC2)c1 the results were RAD52 inh -20, CASP6 VEID inh 1, miR122 inh 7, NSD2 inh 73*, AF4-AF9 inh 2 and Alpha artifact -4%.
`COc1cc(/C=C2\C(=N)N3N=C(S(C)(=O)=O)SC3=NC2=O)ccc1OC(=O)c1cccs1` gave RAD52 inh -19, CASP6 VEID inh 43*, NSD2 inh 62*, AF4-AF9 inh 4 and Alpha artifact -7%.
Screening Cn1c(=O)c2c(nc(CN3CCC(C(N)=O)CC3)n2Cc2ccccc2Cl)n(C)c1=O returned miR122 inh -6, NSD2 inh 65* and Alpha artifact -5%.
For Nc1nc(COC(=O)c2ccco2)nc(Nc2ccccc2)n1 the results were RAD52 inh -6, CASP6 VEID inh 1, miR122 inh -4, NSD2 inh 53*, AF4-AF9 inh -6 and Alpha artifact -3%.
For O=C(C[C@@H]1C=C[C@@H](NC(=O)C2CCC2)[C@H](CO)O1)NC1CCC1 the results were RAD52 inh 12, CASP6 VEID inh 2, miR122 inh 3[16.7 µM] and AF4-AF9 inh 1.
C=CCNC1=C(Cl)C(=O)c2ccccc2C1=O was read as miR122 inh 7, NSD2 inh 92* and Alpha artifact -16%.
`CCCC(C(=O)NC(C)(C)C)N(CC1CCCO1)C(=O)CNS(=O)(=O)c1ccc(F)cc1` (configuration not stated) gave RAD52 inh -8, CASP6 VEID inh -2, miR122 inh -1, NSD2 inh 83*, AF4-AF9 inh 0 and Alpha artifact -1%.
`O=C1C(NS(=O)(=O)c2ccc(Br)cc2)=C(N2CCCCC2)C(=O)c2ccccc21` gave RAD52 inh -5, CASP6 VEID inh 2, miR122 inh 7, NSD2 inh 58*, AF4-AF9 inh 38* and Alpha artifact 2.4µM*.
`CCN1CCN(Cc2ccc(NC(=O)c3cc(NC(=O)C(=O)c4c[nH]c5ccccc45)cc(OC)c3)cc2C(F)(F)F)CC1` gave RAD52 inh -11, CASP6 VEID inh -10, miR122 inh -15 and AF4-AF9 inh 14.
